The values below come from PubChem BioAssay (Tox21).

Molecules are shown by their SMILES. “And” between values parts separate entries of the source, which are not always exact repeats. Equal entries are not always repeated. Records with an inconclusive call do not appear. Where a structure was tested more than once in an assay, its records may differ in their call. The source made the active and inactive calls. Unless noted, calls follow the shape of the dose curve; as a rule, active = well fitted curve in the direction sought with a large enough effect in the repeat runs; inconclusive = weak or mixed curves; inactive = no such curve, though single readings can be large; an effect the other way counts as inactive or inconclusive.

The nature of experiment [1]: qHTS assay to identify small molecule that activate the aryl hydrocarbon receptor (AhR) signaling pathway - cell viability counter screen (AID 743086). Also: nearly all actives have a fitted effect of over 45% in size. Also: potency is read from the fitted curve at half-maximal effect. In short, it runs like this:
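HepG2-AhR-luc (HG2L7.5c1) cells, 4000/well, treated 24 h at 37 C with compound; viability measured as CellTiter-Fluor fluorescence after 30 min in the same wells as the luciferase read.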
For orientation: qHTS replaces the single test concentration by a dilution series.

The target of experiment [2] is Peroxisome proliferator-activated receptor gamma (Homo sapiens) (UniProt P37231). As to the kind of experiment: qHTS assay to identify small molecule agonists of the peroxisome proliferator-activated receptor gamma (PPARg) signaling pathway (AID 743094; active = well fitted activation curve with a large enough effect in the signal ratio in the repeat runs, not every such curve was filed as active; the % refers to the signal ratio). An outline of the steps: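 Fluorescence-based beta-lactamase readout in HEK293H PPARg UAS-bla cells after 17 h compound exposure (37C) and 1 h B/G FRET substrate incubation at room temperature.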
Chain of Peroxisome proliferator-activated receptor gamma (Homo sapiens) (P37231 whole entry, looked up): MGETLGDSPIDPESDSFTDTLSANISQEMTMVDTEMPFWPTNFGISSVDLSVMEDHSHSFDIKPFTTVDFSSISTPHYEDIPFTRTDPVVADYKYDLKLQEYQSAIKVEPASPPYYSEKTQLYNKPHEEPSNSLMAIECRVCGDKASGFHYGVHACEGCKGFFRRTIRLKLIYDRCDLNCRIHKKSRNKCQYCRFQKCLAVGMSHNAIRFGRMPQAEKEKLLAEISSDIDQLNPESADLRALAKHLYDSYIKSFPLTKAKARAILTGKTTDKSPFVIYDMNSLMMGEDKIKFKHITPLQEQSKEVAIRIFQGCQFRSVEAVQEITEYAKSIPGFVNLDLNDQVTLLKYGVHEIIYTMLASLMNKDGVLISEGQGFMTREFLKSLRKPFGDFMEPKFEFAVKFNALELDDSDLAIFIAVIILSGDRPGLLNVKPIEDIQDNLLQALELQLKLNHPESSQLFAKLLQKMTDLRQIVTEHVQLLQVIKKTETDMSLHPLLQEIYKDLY

Experiment [3] has the same target. The experiment is described as follows: qHTS assay to identify small molecule antagonists of the peroxisome proliferator-activated receptor gamma (PPARg) signaling pathway (AID 743191; calls by dose curve; also: series mostly up to about 63 µM; nearly all actives have a fitted effect of over 30% in size). In short, it runs like this:
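GeneBLAzer PPARg UAS-bla HEK293H cells, 5 h post-plating, exposed to compounds 17 h at 37C. LiveBLAzer B/G FRET substrate added for 1 h at room temperature; beta-lactamase reporter read by fluorescence intensity.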

Experiment [4] is described as follows: qHTS assay to identify small molecule antagonists of the peroxisome proliferator-activated receptor gamma (PPARg) signaling pathway - cell viability counter screen (AID 743194). Also: nearly all actives have a fitted effect of over 55% in size. In short, it runs like this: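 Cytotoxicity counter screen in PPARg-bla HEK293H cells, same wells as reporter assay. Compounds plus 50 nM rosiglitazone (final) for 17 h at 37 C, then viability read by CellTiter-Glo luminescence.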

A short description of experiment [5]: qHTS assay for small molecule agonists of the antioxidant response element (ARE) signaling pathway (AID 743202; active = well fitted activation curve with a large enough effect in the signal ratio in the repeat runs, not every such curve was filed as active; the % refers to the signal ratio; also: potency is read from the fitted curve at half-maximal effect). An outline of the steps:
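HepG2 ARE-bla reporter line, 2,000 cells/well; 5 h preincubation 37 C/5% CO2; compound (DMSO) 16 h 37 C; B/G FRET substrate 2 h RT; fluorescence intensity.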

Experiment [6] can be described thus: qHTS assay for small molecule agonists of the antioxidant response element (ARE) signaling pathway - cell viability counter screen (AID 743203; calls by dose curve; also: nearly all actives have a fitted effect of over 55% in size; also: potency is read from the fitted curve at half-maximal effect). In short, it runs like this:
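Parallel cytotoxicity read-out for the ARE-bla screen: HepG2 reporter cells, 16 hrs with compounds, then CellTiter-Glo luminescence.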

Experiment [7] in a line: qHTS assay for small molecule activators of the heat shock response signaling pathway - cell viability counter screen (AID 743209). Also: nearly all actives have a fitted effect of over 50% in size. An outline of the steps: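 To flag cytotoxic compounds, HSE-bla HeLa cells plated at 1500 cells/well were dosed for 5 h at 37 C, followed by the reporter FRET read and then CellTiter-Glo, with luminescence recorded 30 min after reagent addition.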

Experiment [8] is described as follows: qHTS assay for small molecule activators of the heat shock response signaling pathway (AID 743210; active = well fitted activation curve with a large enough effect in the signal ratio in the repeat runs, with a control signal flat, not every such curve was filed as active; the % refers to the signal ratio; also: series mostly up to about 63 µM). In short, it runs like this: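 Beta-lactamase reporter read-out: FRET substrate fluorescence after 2.5 h at RT, following 5 h compound treatment at 37 C of HeLa cells carrying HSE-driven bla reporter; quantitative HTS format.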
Experiment [9] in a line: qHTS assay to identify small molecule agonists of the peroxisome proliferator-activated receptor delta (PPARd) signaling pathway - cell viability counter screen (AID 743211). Also: nearly all actives have a fitted effect of over 55% in size. Also: potency is read from the fitted curve at half-maximal effect. In short, it runs like this:
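Read-out: CellTiter-Glo luminescence, 30 min RT, measured in the same wells as the beta-lactamase reporter. Cells: GeneBLAzer PPAR delta UAS-bla HEK293H, 3000 cells/well, compound exposure 17 h at 37C.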

For experiment [10], the target named is Peroxisome proliferator-activated receptor delta (Homo sapiens) (UniProt Q03181). The experiment is described as follows: qHTS assay to identify small molecule agonists of the peroxisome proliferator-activated receptor delta (PPARd) signaling pathway (AID 743212; calls by dose curve). In short, it runs like this:
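Read-out: beta-lactamase FRET fluorescence after 2 h room-temperature incubation with LiveBLAzer B/G substrate. Cells were HEK293H carrying a UAS-bla reporter for PPARd, treated at 37 C with DMSO-dissolved compounds.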

Experiment [11] in a line: qHTS assay to identify small molecule antagonists of the peroxisome proliferator-activated receptor delta (PPARd) signaling pathway - cell viability counter screen (AID 743213). Also: nearly all actives have a fitted effect of over 50% in size. Also: potency is read from the fitted curve at half-maximal effect. In short, it runs like this:
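In this counter screen, HEK293H cells carrying a UAS-beta-lactamase reporter are co-treated with test compounds and 300 nM L165041 (final) for 17 h at 37 C; cell viability is quantified by CellTiter-Glo luminescence.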

Experiment [12] addresses Peroxisome proliferator-activated receptor delta (Homo sapiens) (UniProt Q03181). As to the kind of experiment: qHTS assay to identify small molecule antagonists of the peroxisome proliferator-activated receptor delta (PPARd) signaling pathway (AID 743215; active = well fitted inhibition curve with a large enough effect in the signal ratio in the repeat runs, not every such curve was filed as active; the % refers to the signal ratio;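 also: cells stimulated with agonist L165041 at 300 nM final during compound exposure; series mostly up to about 62 µM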). In short, it runs like this:
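Screen format: qHTS, antagonist mode. HEK293H PPARd-bla cells received compound and 300 nM L165041 (final), 17 h, 37 C. Beta-lactamase detected via FRET substrate fluorescence, 2 h, room temperature.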

Experiment [13] has as its target Bile acid receptor (Homo sapiens) (UniProt Q96RI1). The experiment is described as follows: qHTS assay to identify small molecule antagonists of the farnesoid-X-receptor (FXR) signaling pathway (AID 743217; active = well fitted inhibition curve with a large enough effect in the signal ratio in the repeat runs, not every such curve was filed as active; the % refers to the signal ratio). In short, it runs like this: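 Quantitative HTS, beta-lactamase reporter format: FXR-UAS-bla HEK 293T cells co-treated 16 h at 37 °C with compounds and 50 uM final chenodeoxycholic acid, then read by B/G FRET fluorescence.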

Experiment [14] is described as follows: qHTS assay to identify small molecule agonists of the farnesoid-X-receptor (FXR) signaling pathway - cell viability counter screen (AID 743218). Also: nearly all actives have a fitted effect of over 45% in size. Also: potency is read from the fitted curve at half-maximal effect. In short, it runs like this: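 Same-well cytotoxicity check on FXR-UAS-bla HEK 293T cells: 5 h attachment, 16 h compound at 37 C, CellTiter-Glo luminescence read at room temperature after 30 min.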
Experiment [15] deals with Bile acid receptor (Homo sapiens) (UniProt Q96RI1). The experiment is described as follows: qHTS assay to identify small molecule agonists of the farnesoid-X-receptor (FXR) signaling pathway (AID 743220; active = well fitted activation curve with a large enough effect in the signal ratio in the repeat runs, not every such curve was filed as active; the % refers to the signal ratio). In short, it runs like this: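 FXR-UAS-bla HEK 293T cells carrying a UAS-driven beta-lactamase reporter were plated for 5 h at 37C/5% CO2, then exposed to DMSO-dissolved Tox21 10K compounds for 16 h at 37C. A LiveBLAzer B/G FRET substrate was loaded for 2 h at room temperature before fluorescence reading.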
Chain of Bile acid receptor (Homo sapiens) (Q96RI1 whole entry, looked up): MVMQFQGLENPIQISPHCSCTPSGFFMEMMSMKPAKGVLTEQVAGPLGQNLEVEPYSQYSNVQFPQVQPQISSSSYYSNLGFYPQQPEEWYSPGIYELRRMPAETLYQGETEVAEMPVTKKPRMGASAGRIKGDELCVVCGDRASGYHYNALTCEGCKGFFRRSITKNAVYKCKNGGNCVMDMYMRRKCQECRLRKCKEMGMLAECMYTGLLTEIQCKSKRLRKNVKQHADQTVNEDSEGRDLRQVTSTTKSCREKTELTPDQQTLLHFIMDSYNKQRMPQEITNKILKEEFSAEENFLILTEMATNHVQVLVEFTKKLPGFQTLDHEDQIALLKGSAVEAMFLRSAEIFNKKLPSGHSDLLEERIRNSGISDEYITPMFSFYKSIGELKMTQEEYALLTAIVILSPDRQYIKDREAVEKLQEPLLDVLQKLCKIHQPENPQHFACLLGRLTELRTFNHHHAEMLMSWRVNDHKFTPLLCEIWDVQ

Experiment [16] can be described thus: qHTS assay to identify small molecule antagonists of the farnesoid-X-receptor (FXR) signaling pathway - cell viability counter screen (AID 743221; active = well fitted cell-killing curve with a large enough effect in the repeat runs, not every such curve was filed as active; also: nearly all actives have a fitted effect of over 50% in size; also: potency is read from the fitted curve at half-maximal effect). In short, it runs like this:
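HEK 293T FXR-bla cells, 5 h pre-incubation; compound + CDCA 50 uM final, 16 h, 37 C; beta-lactamase FRET read first, then CellTiter-Glo luminescence, 30 min RT.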

Experiment [17] concerns the target Vitamin D3 receptor (Homo sapiens) (UniProt P11473). As to the kind of experiment: qHTS assay to identify small molecule agonists of the vitamin D receptor (VDR) signaling pathway (AID 743222; calls by dose curve). An outline of the steps: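 Using LiveBLAzer B/G FRET detection, agonism was scored in VDR-bla cells exposed overnight (16 h, 37C) to DMSO-dissolved compounds; substrate incubation was 2 h at room temperature.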

Experiment [18] shares this target. The experiment is described as follows: qHTS assay to identify small molecule antagonists of the vitamin D receptor (VDR) signaling pathway (AID 743223; active = well fitted inhibition curve with a large enough effect in the signal ratio in the repeat runs, not every such curve was filed as active; the % refers to the signal ratio). In short, it runs like this:
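Beta-lactamase reporter read-out: FRET substrate fluorescence after 2 h at room temperature, following 16 h exposure of VDR-bla cells to test compound plus 3 nM (final) 1alpha,25-dihydroxyvitamin D3 agonist at 37C.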

The nature of experiment [19]: qHTS assay to identify small molecule agonists of the vitamin D receptor (VDR) signaling pathway - cell viability counter screen (AID 743224). Also: nearly all actives have a fitted effect of over 50% in size. Also: potency is read from the fitted curve at half-maximal effect. In short, it runs like this:
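Counter screen for cytotoxicity: VDR-bla cells at 2,000 cells/well, 16 h compound exposure, then CellTiter-Glo luminescence after the beta-lactamase measurement.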

Experiment [20] can be described thus: qHTS assay to identify small molecule antagonists of the vitamin D receptor (VDR) signaling pathway - cell viability counter screen (AID 743225). Also: nearly all actives have a fitted effect of over 50% in size. Also: potency is read from the fitted curve at half-maximal effect. An outline of the steps:
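Viability counter screen run in the same wells as the beta-lactamase reporter assay: HEK 293T VDR-UAS-bla cells, 16 h compound exposure at 37C with 3 nM (final) 1-alpha,25-dihydroxyvitamin D3. CellTiter-Glo luminescence, 30 min, room temperature.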

Chain of Peroxisome proliferator-activated receptor delta (Homo sapiens) (Q03181 whole entry, looked up): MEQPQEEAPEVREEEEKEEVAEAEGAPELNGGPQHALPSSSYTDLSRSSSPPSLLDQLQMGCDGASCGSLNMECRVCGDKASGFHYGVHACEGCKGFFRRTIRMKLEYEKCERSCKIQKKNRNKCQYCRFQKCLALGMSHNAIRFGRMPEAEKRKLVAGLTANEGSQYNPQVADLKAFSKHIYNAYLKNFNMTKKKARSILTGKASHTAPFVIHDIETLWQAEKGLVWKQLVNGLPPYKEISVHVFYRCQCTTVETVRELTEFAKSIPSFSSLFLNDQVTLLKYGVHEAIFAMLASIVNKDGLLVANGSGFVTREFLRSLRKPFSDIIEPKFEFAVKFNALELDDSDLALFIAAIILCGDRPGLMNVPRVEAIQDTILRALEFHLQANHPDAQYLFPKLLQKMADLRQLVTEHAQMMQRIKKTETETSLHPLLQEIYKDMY
Chain of Vitamin D3 receptor (Homo sapiens) (P11473 whole entry, looked up): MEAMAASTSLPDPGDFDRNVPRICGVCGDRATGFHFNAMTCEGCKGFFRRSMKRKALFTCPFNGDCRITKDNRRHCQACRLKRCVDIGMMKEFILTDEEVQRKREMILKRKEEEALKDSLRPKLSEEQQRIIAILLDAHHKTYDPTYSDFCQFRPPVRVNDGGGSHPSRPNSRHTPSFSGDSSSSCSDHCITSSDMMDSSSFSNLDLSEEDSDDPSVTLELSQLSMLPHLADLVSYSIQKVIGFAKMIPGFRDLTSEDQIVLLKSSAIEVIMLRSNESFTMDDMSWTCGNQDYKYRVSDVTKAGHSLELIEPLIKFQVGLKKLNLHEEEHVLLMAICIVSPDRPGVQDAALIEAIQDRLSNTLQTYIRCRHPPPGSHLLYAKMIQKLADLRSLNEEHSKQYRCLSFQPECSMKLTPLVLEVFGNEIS

With `COC(C)COC(C)COC(C)CO` (stereo not drawn), the Potency result in [1], in [2], in [3], in [4], in experiment [5] and in [6] was “inactive” throughout. Besides, the Potency result in [7], in [8], in experiment [9], in experiment [11], in [12] and in experiment [13] was “inactive” throughout. For the same molecule, the Potency result in [14], in experiment [16], in experiment [19] and in [20] was “inactive” throughout. Also, the outcome in experiment [10], in experiment [15], in experiment [17] and in experiment [18] was inactive.

On to `Cc1ccc(C)c(O)c1C`, for which the Potency entry in experiment [1], in [2], in [3], in experiment [4], in experiment [5] and in experiment [6] was “inactive” each time. In addition, the Potency entry in experiment [7], in experiment [8], in experiment [9], in experiment [11], in experiment [12] and in experiment [14] was “inactive” throughout. Further, the Potency entry in experiment [16], in experiment [19] and in experiment [20] was “inactive” throughout. For the same molecule, the call in experiment [10], in [17] and in experiment [18] was inactive.

For the molecule `CC(=O)C1(C)CC2=C(CCCC2(C)C)CC1C` (stereo not drawn), the Potency entry in experiment [1], in experiment [2], in [3], in experiment [4], in experiment [5] and in [6] was “inactive” each time. Also, the Potency result in [7], in experiment [8], in experiment [9], in [11], in experiment [12] and in experiment [14] was “inactive” throughout. Besides, the Potency result in [16] and in experiment [19] was “inactive” throughout. In addition, the molecule was called inactive in experiment [10], in [17] and in experiment [18].

Turning to `Cc1cccc([N+](=O)[O-])c1C`, the Potency result in [1], in experiment [2], in experiment [3], in [4], in experiment [5] and in experiment [6] was “inactive” each time. For the same molecule, the Potency entry in experiment [7], in experiment [8], in experiment [9], in experiment [11], in [12] and in experiment [14] was “inactive” each time. In addition, the Potency entry in experiment [16], in experiment [19] and in experiment [20] was “inactive” in each case. Also, the molecule was classed as inactive in experiment [10], in [17] and in [18].

Regarding `Nc1ccc(Cl)cc1Cl`, the Potency result in experiment [1], in [2], in [3], in experiment [4], in [5] and in [6] was “inactive” in each case. Moreover, the Potency entry in [7], in experiment [8], in [9], in experiment [11], in experiment [12] and in experiment [13] was “inactive” each time. The Potency entry in [14], in experiment [16], in [19] and in experiment [20] was “inactive” in each case. The molecule was classed as inactive in experiment [10] and in experiment [15].

Take `CC1=CC2C3CC(C=C3C)C2C1` (stereo not drawn): the Potency entry in experiment [1], in [2], in experiment [3], in experiment [4], in experiment [6] and in experiment [7] was “inactive” each time. The Potency result in experiment [8], in experiment [9], in experiment [11], in [12], in experiment [14] and in experiment [16] was “inactive” throughout. Besides, the Potency entry in experiment [19] and in [20] was “inactive” in each case. For the same molecule, in experiment [5], the Potency entry is “inactive and 27.3 µM (active)”. The outcome in experiment [10] and in experiment [17] was inactive.

Consider `CCCCNS(=O)(=O)c1ccccc1`, for which the Potency result in experiment [1], in [2], in experiment [3], in experiment [4], in experiment [5] and in experiment [6] was “inactive” in each case. For the same molecule, the Potency result in [7], in [8], in experiment [9], in experiment [11], in experiment [13] and in experiment [14] was “inactive” each time. The Potency result in [16], in experiment [19] and in experiment [20] was “inactive” each time. Further, the result in experiment [15], in experiment [17] and in [18] was inactive.

As to `Cc1ccc2c(n1)Oc1ccc(C(C)C(=O)OCC(=O)N(C)C)cc1C2` (stereo not drawn), the Potency result in [1], in experiment [2], in experiment [3], in [4], in experiment [5] and in experiment [6] was “inactive” throughout. Also, the Potency entry in [7], in experiment [8], in [11], in [12], in experiment [14] and in experiment [16] was “inactive” in each case. The Potency result in experiment [19] and in experiment [20] was “inactive” throughout. The outcome in [10], in [17] and in [18] was inactive.

As for `O=C(c1ccc(OCCN2CCCCC2)cc1)c1c(-c2ccc(O)cc2)sc2cc(O)ccc12`, the Potency in [1] is 21.1 µM (active) and 21.7 µM (active) and 19.3 µM (active); in [6], 61.2 µM (active) and 17.2 µM (active) and 29.8 µM (active); in experiment [9], 38.9 µM (active) and 12.3 µM (active) and 26.6 µM (active); in [11], 24.6 µM (active) and 8.71 µM (active) and 26.6 µM (active); in experiment [14], 49 µM (active) and 12.3 µM (active) and 23.7 µM (active); in experiment [16], 55 µM (active). Besides, the Potency in experiment [19] was 55 µM (active) and 21.9 µM (active) and 33.5 µM (active); in experiment [20], 17.4 µM (active). Moreover, the Potency entry in [7] and in experiment [8] was “inactive” each time.
